Bioassay records from PubChem.
A549 viability = A549 cytotoxicity, counter-screen for Nrf2 inhibitors | Potency, µM (top dose mostly 46 µM), without a hit: top-dose activity change, negative = cytotoxicity, usual class: inhibitors | 390,000 compounds, 0.16% hits | A549 ARE-Fluc cells, CellTiter-Fluor viability, 18-24 h; also: % is scaled to controls: 0 for no effect and ±100 for the full control effect
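A549 ARE_Fluc cells in 5% FBS OPTI-MEM were exposed to compounds in concentration-response for 18-24 h at 37 deg C. Viability was read by CellTiter-Fluor fluorescence (Ex 405/Em 525) after 30 min, before the luciferase read.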
Nrf2 inh = blocks Nrf2 signaling; A549 ARE-Fluc reporter, luciferase luminescence, 18-24 h; Potency, µM (series often up to 46 µM), inactives show at the highest dose activity change, negative = inhibition, most hits filed as inhibitors; 360,000 compounds, 2.1% hits; AID 504444; also: % is scaled to controls: 0 for no effect and ±100 for the full control effect; nearly all actives have a fitted effect of over 60% in size
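Nrf2 activity is the BugLite luminescence, read 15 min after reagent at room temperature, following CellTiter-Fluor cytotoxicity readout (30 min, 37C). Compound titrations were applied for 18-24 h to 5000 A549 ARE_Fluc cells/well in 5% FBS OPTI-MEM.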
ATXN2 expr inh = ATXN2 expression inhibition; 360,000 compounds, 0.72% hits; HEK-293 ATXN2-luciferase reporter, luminescence, 24 h; Potency, µM (doses to about 57 µM), for the others: at the highest dose activity change, negative = inhibition, most hits filed as inhibitors; AID 1745845; also: % is scaled to controls: 0 for no effect and ±100 for the full control effect; nearly all actives have a fitted effect of over 55% in size
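qHTS (up to 57 uM final) was run with 24 h compound exposure of reporter cells at 37 °C. Each well was multiplexed: SteadyGlo luminescence measured ATXN2-luciferase expression after a fluorogenic Gly-Phe-AFC viability readout (25 uM final).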
Nrf2 activator = activators of Nrf2 (ARE) signaling. AREc32 ARE-luciferase reporter (MCF7-derived line), luminescence, 24 h. Potency, µM (titrated, usually from 46.1 µM), inactives show top-dose activation, actives largely listed as activators. 410,000 compounds, 0.31% hits. AID 624171; also: % of control where 0% means no effect; nearly all actives have a fitted effect of over 65% in size
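AREc32_Fluc, 1000 cells/well, OPTI-MEM + 5% FBS, o/n 37 deg C 5% CO2; 23 nL cpd by pin tool, 24 hr; Steady-Glo 30 min RT, luminescence.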
ATXN viability = viability counter-screen for ATXN expression inhibitors; S2 cells (HEK-293 line with an ATXN2-luciferase reporter) viability, CellTiter-Fluor protease fluorescence, 24 h; Potency, µM (doses to about 56.7 µM), hits mostly cytotoxic; 400,000 compounds, 0.49% hits; AID 651635; also: nearly all actives have a fitted effect of over 40% in size
* marks the source's active call; other numbers are inactive results; i = inactive; ? = inconclusive; / = no result shown; [ ] = dose if it differs, or a comment. In the library only some 2.9% were active in any assay of this set; here they are far more common. Calls follow the shape of the dose curve; as a rule, active = well fitted curve in the direction sought with a large enough effect; inconclusive = small, poorly fitted or top-dose-only effect, or another doubt; inactive = no such curve, though single readings can be large; an effect the other way counts as inactive or inconclusive. Potency is read from the fitted curve at half-maximal effect.

SMILES	A549 viability	Nrf2 inh	ATXN2 expr inh	Nrf2 activator	ATXN viability
Cn1c(=O)c2c(nc(NCc3ccc4c(c3)OCO4)n2Cc2ccc(F)cc2)n(C)c1=O	-26.7%	23.1µM*	/	0.1%	/
O=[N+]([O-])c1ccc(/C=N/N=C/c2ccc([N+](=O)[O-])o2)o1	20.6µM*	?	16.8µM*	3.98µM*	?
COc1ccccc1Cc1c(-c2ccccc2)nc2c(C)cc(Br)cn12	/	/	10.5%	8.3%	i
Cc1ccc(NC(=O)c2cc(-c3ccccc3)nn2-c2ccccc2)cc1	4.6%	-22.0%	-19.7%	0.6%	i
N#C/C(=N\Nc1cc(Cl)cc(Cl)c1)c1nnc2n1CCCCC2	?	18.4µM*	-34.7%	-0.6%	i
O=C(Nc1ccc(CN2CCCCC2)cc1)Nc1ccc(Br)cc1Cl	?	-8.8%	14.1µM*	-0.4%	?
Cc1noc(C)c1-c1ccc2ncnc(NCc3cccc(-c4ccccc4)c3)c2c1	-14.0%	7.31µM*	/	/	/
COc1ccc(C[C@H]2CN3C(=NC[C@@H]3Cc3ccccc3)N2CCNC(=O)c2ccc(C)c(Br)c2)cc1	-20.8%	3.2%	22.4µM*	-5.0%	/
CNC(=S)Nc1ccc([N+](=O)[O-])c(C)c1	-4.3%	-5.2%	3.4%	0.2%	i
CCC1Oc2ccccc2N(CC(=O)Nc2ccc3c(c2)OCCO3)C1=O (stereo unspecified)	0.7%	13.4%	23.0%	2.8%	i
C=CC[C@H](CC(=O)N(CCO)Cc1ccccc1)C(=O)N[C@H](COC(=O)[C@@H](CC=C)CC(=O)OC(C)(C)C)Cc1c[nH]c2ccccc12	?	?	22.4µM*	-2.1%	12.6µM*
O=C(Nc1ccc(SC(F)F)cc1)c1ccc2c(=O)n3c(nc2c1)CCC3	?	5.8µM*	-20.6%	6.7%	i
COc1ccccc1N1CCN(C(=O)C(OC(C)=O)c2ccccc2)CC1 (stereo unspecified)	6.0%	8.4%	0.2%	1.6%	i
Cc1cc(-c2n[nH]c(=S)n2Cc2ccco2)n(C)n1	-2.5%	-15.1%	-13.5%	-0.2%	i
Cc1oc(-c2ccc(Cl)cc2)nc1CN1CCCC(C(=O)NC2CC2)C1 (stereo unspecified)	?	23.9%	-7.2%	1.6%	i
CN(C)S(=O)(=O)c1ccc(S(=O)(=O)NCc2ccc3c(c2)OCO3)cc1	8.7%	-10.1%	-20.1%	0.8%	i
Nc1nsc2ccccc12	-17.3%	?	-28.1%	11.2µM*	i
O=C(COC(=O)c1ccc2c(c1[N+](=O)[O-])C(=O)c1ccccc1C2=O)NC1CC1	?	-21.7%	-15.8%	14.5%[9.22 µM]	28.2µM*
CC(C)N1C(=O)S/C(=C/c2ccc(Sc3nc4ccccc4[nH]3)o2)C1=O	?	14.6µM*	?	9.4%	i
O=C1c2cccc3c(Nc4ccccc4Cl)c([N+](=O)[O-])cc(c23)C(=O)N1CCO	/	13µM*	-11.3%	7.1%	i
O=Cc1cn(-c2ccccc2)nc1-c1ccccc1	-12.1%	-0.1%	/	10.9%	i
CCOC(=O)C1(C)NC(c2ccccc2F)C2C(=O)N(CC)C(=O)C21 (stereo unspecified)	0.2%	3.6%	-17.9%	-0.2%	i
CC(=O)CSc1nc2ccccc2s1	11.9%	?	20.5%	2.7%	i
CCOc1ccccc1C(=O)Nc1cc2c(cc1N1CCCC1)n(CC)c(=O)n2CC	6.3%	0.4%	/	2.6%	14.1µM*
CCc1cc2c(=O)c(-c3cnn(-c4ccccc4)c3)coc2c(CN2CCOCC2)c1O	0.7%	-17.2%	?	-0.6%	i
Cc1ccc2nc(-c3ccccn3)cc(C(=O)Nc3ccc(S(=O)(=O)N4CCOCC4)cc3)c2c1	6.2%	?	2.6%	0.2%	i
O=[N+]([O-])c1cccc(S(=O)(=O)Nc2ccccn2)c1	/	/	/	-1.2%	i
C/C=C(\C)C(=O)NCCN1C2=NC[C@@H](C)N2C[C@@H]1Cc1ccc(OC)cc1	-1.7%	3.1%	6.2%	0.1%	i
